Screening data (PubChem)
The list is not random: actives were taken first. Their share in the collection is about 10%.
FLuc inh: Photinus pyralis luciferase inhibition; P08659; purified P. pyralis luciferase, luminescence, biochemical; Potency, µM (top dose mostly 115 µM), usual class: inhibitors; 76,000 tested, 2.5% active; AID 1347043; also: nearly all actives have a fitted effect of over 65% in size
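FLuc 10nM, D-luciferin 10uM, ATP 10uM, Mg acetate 10mM, Tris acetate pH 7.5, Tween/BSA; cpd qHTS; enzyme added last; CCD luminescence.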
NPR1 antag: antagonists of human natriuretic peptide receptor Npr1. 76,000 tested, 1.6% active. Potency, µM (top dose mostly 46.3 µM), for inactives: at the top dose activity change, negative = inhibition, most hits filed as inhibitors. HEK293 hNpr1 GloSensor cGMP, ANP-stimulated luminescence. P16066; calls by dose curve; also: nearly all actives have a fitted effect of over 60% in size
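HEK293 cells stably expressing human Npr1 and cGMP GloSensor pGS-40F, loaded 2 h with 2% GloSensor reagent, given compound 30 min at room temperature. Luminescence read before and 20 min after 0.1 nM hNppA.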
HEK293 tox: HEK 293 cell cytotoxicity | HEK 293 viability, ATP luminescence (CellTiter-Glo), 48-72 h | Potency, µM (titrated, usually from 115 µM), without a hit: top-dose activity change, negative = cytotoxicity, hits mostly inhibitors | 94,000 tested, 6.6% active | AID 1345083; also: nearly all actives have a fitted effect of over 60% in size
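Cells seeded first (HEK 293, 250 cells/well), then compound added by pintool. Incubation ran 48 or 72 hr at 37 degree Celsius. CellTiter-Glo was added and luminescence imaged after 10 min at room temperature.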
3T3 cytotox: kills NIH 3T3 cells; Potency, µM (titrated, usually from 96.7 µM), without a hit: top-dose activity change, negative = cytotoxicity, usual class: inhibitors; NIH 3T3 viability, CellTiter-Glo ATP luminescence, 48-72 h; 94,000 tested, 4.3% active; also: nearly all actives have a fitted effect of over 55% in size
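Luminescent ATP readout (CellTiter-Glo, 10 min RT) after 48 or 72 hr compound exposure of NIH 3T3 cells seeded at 400 cells/well in 1536-well format; quantitative HTS.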
GPT2 inhibitor: GPT2 alanine aminotransferase inhibition | Q8TD30 | Recombinant GPT2, coupled pyruvate oxidase/HRP Amplex Red fluorescence | 100,000 tested, 0.25% active | Potency, µM (highest dose often 57.7 µM), without a hit: at the highest dose activity change, negative = inhibition, most hits filed as inhibitors; also: nearly all actives have a fitted effect of over 60% in size
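Fluorescence of coupled pyruvate oxidase/HRP/Amplex Red system (50uM Amplex, 30 min, dark) reports pyruvate formed by GPT2. Enzyme reaction: 10ng/uL GPT2, 2mM L-alanine, 250uM a-KG, 30 min room temperature, pH 7.5; 50uM AOA control.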
The depositor's hits bear a star; [ ] = dose if it differs, or a comment. Unless noted, calls follow the shape of the dose curve; as a rule, active = well fitted curve in the direction sought with a large enough effect; inconclusive = small, poorly fitted or top-dose-only effect, or another doubt; inactive = no such curve, though single readings can be large; an effect the other way counts as inactive or inconclusive. % is scaled to controls: 0 for no effect and ±100 for the full control effect; potency is read from the fitted curve at half-maximal effect.

For CC1=C[C@@H](CNC(=O)c2ccc(F)cc2)[C@H](C(C)C)C[C@H]1Cc1nnc(-c2ccncc2)o1 the results were FLuc inh inactive, NPR1 antag inconclusive, HEK293 tox 35µM*, 3T3 cytotox inconclusive and GPT2 inhibitor -13%.
CCO[C@H]1CN(C(=O)c2cnn(-c3ccccc3OC)c2)C[C@@H]1O was read as FLuc inh inactive, NPR1 antag -1%, HEK293 tox -3%, 3T3 cytotox -7% and GPT2 inhibitor inactive.
For O=C(Nc1cnc(-c2ccccc2)nc1)c1ccc(F)c(F)c1 the results were FLuc inh inactive, NPR1 antag 3%, HEK293 tox 10%, 3T3 cytotox inactive and GPT2 inhibitor inactive.
Screening OC[C@@H]1CN(C2CCCC2)C[C@H]1c1nc(-c2ccncc2)no1 returned FLuc inh 25µM*, NPR1 antag -2%, HEK293 tox inactive, 3T3 cytotox -12% and GPT2 inhibitor inactive.
For Cc1ccc(-n2c(C3CCN(C(=O)c4ccc(F)c(Cl)c4)CC3)n[nH]c2=O)cc1 the results were FLuc inh inactive, NPR1 antag -8%, HEK293 tox -2%, 3T3 cytotox 13µM* and GPT2 inhibitor 2%.
For Cc1ccc(C2=NC3(CCN(C(=O)c4ccsc4)CC3)ON2)cc1 the results were FLuc inh 40µM*, NPR1 antag -12%, HEK293 tox -16%, 3T3 cytotox -9% and GPT2 inhibitor inactive.
`Cc1cccc(NC(=O)N2CCC(Cc3nc(-c4ccccc4)n[nH]3)CC2)c1` gave FLuc inh inactive, NPR1 antag 1%, HEK293 tox inactive, 3T3 cytotox -13% and GPT2 inhibitor inactive.
`CC1(C)[C@H](Cc2cc(CN3CCCCC3)on2)C[C@@H]1NCc1ccccn1` gave FLuc inh inactive, NPR1 antag -4%[70.6 µM], HEK293 tox inconclusive, 3T3 cytotox 112µM* and GPT2 inhibitor 2%[88.5 µM].
COc1ccc2nc(CO[C@H]3CN(C(=O)c4ccccc4)C[C@H]3F)[nH]c2c1 was read as FLuc inh inconclusive, NPR1 antag 0%[70.6 µM], HEK293 tox -23%[172 µM], 3T3 cytotox -18%[138 µM] and GPT2 inhibitor inactive.
Cc1ccc(-c2cccc(CN3CCCC3C(=O)NC3CCC3)c2)cc1Cl (stereo not given) was read as HEK293 tox 28µM* and 3T3 cytotox 40µM*.
Screening COc1ccc(-c2cc(N3CCCN(C(=O)Cc4ccc(OC)c(Cl)c4)CC3)n[nH]2)cc1 returned FLuc inh inactive, NPR1 antag -4%, HEK293 tox inconclusive, 3T3 cytotox inconclusive and GPT2 inhibitor inconclusive.
Cc1ccc(C)c(N2CCN(C(=O)c3cc4n(n3)CC(c3ccc(Cl)cc3)OC4)CC2)c1 (stereo not given) was read as FLuc inh inactive, NPR1 antag -20%, HEK293 tox 45µM*, 3T3 cytotox inconclusive and GPT2 inhibitor inactive.
Screening Cc1nc(C)c(C(=O)N2CCC(Oc3ccc(-c4noc(C5CC5)n4)cc3)C2)s1 (stereo not given) returned FLuc inh inactive, NPR1 antag inconclusive, HEK293 tox 20µM*, 3T3 cytotox inconclusive and GPT2 inhibitor inactive.
C=CCN1CC2(CCC1=O)CCN(C(=O)[C@@H]1C[C@H]1c1ccccc1)CC2 was read as FLuc inh inactive, NPR1 antag 16%, HEK293 tox -1%, 3T3 cytotox 2% and GPT2 inhibitor -8%.
For NC(=O)C(=O)N1CCN2C(=O)c3cc(-c4ccc(Cl)cc4)ccc3NC(=O)[C@@H]2C1 the results were FLuc inh inactive, NPR1 antag -1%[70.6 µM], HEK293 tox inconclusive, 3T3 cytotox inconclusive and GPT2 inhibitor -6%[88.5 µM].
Screening O=C1Nc2ccc(-c3ccc(Cl)cc3)cc2C(=O)N2CCN(C(=O)C3CCCCC3)C[C@H]12 returned FLuc inh inactive, NPR1 antag -21%, HEK293 tox 40µM*, 3T3 cytotox inconclusive and GPT2 inhibitor -1%.
Screening COc1ccccc1-c1cccc(CN2CCC(NC(=O)c3cccc(Cl)c3)CC2)c1 returned HEK293 tox 45µM*, 3T3 cytotox inconclusive and GPT2 inhibitor -7%.
`CC(=O)NCC(=O)NCC1CCN(c2cc(-c3ccc(F)cc3)[nH]n2)CC1` gave FLuc inh inactive, NPR1 antag 1%, HEK293 tox 10%, 3T3 cytotox inactive and GPT2 inhibitor inconclusive.
For COC(=O)NC1CCN(Cc2cccc(-c3cccc(C)c3)c2)CC1 the results were HEK293 tox inconclusive, 3T3 cytotox inconclusive and GPT2 inhibitor inactive.
O=C(Nc1ccc(F)cc1)c1cc(-c2ccc[nH]2)n[nH]1 was read as FLuc inh 5µM*, NPR1 antag -3%, HEK293 tox -23%, 3T3 cytotox -28% and GPT2 inhibitor inactive.
`OCC1CN(c2ncccn2)CC12CCN(Cc1cccc3[nH]ccc13)CC2` (stereo not given) gave FLuc inh inactive, NPR1 antag -11%, HEK293 tox 79µM*, 3T3 cytotox inconclusive and GPT2 inhibitor inactive.
For CN1CCC2(C1)CN(CC1CCOCC1)c1ccc(C(=O)NCCc3ccccc3)cc12 (stereo not given) the results were FLuc inh inactive, NPR1 antag 7%[70.6 µM], HEK293 tox inconclusive, 3T3 cytotox inconclusive and GPT2 inhibitor inactive.
`CCn1cc(CN2CCCC(c3nc(-c4cnccn4)no3)CCNC(=O)CC2)cn1` (stereo not given) gave FLuc inh inactive, NPR1 antag 3%, HEK293 tox -11%, 3T3 cytotox -17% and GPT2 inhibitor inactive.
`O=C1c2c(nc(CNCC3CCCO3)n2Cc2ccccc2)NCCN1CCOc1ccccc1` (stereo not given) gave FLuc inh inactive, NPR1 antag -11%, HEK293 tox inconclusive, 3T3 cytotox inconclusive and GPT2 inhibitor 3%.
For c1cnc2nc(C3CCN(CC4CCCCC4)C3)[nH]c2c1 (stereo not given) the results were FLuc inh 20µM*, NPR1 antag 6%[70.6 µM], HEK293 tox inconclusive, 3T3 cytotox -22%[138 µM] and GPT2 inhibitor inactive.
CCc1noc(-c2nc(-c3ccc(F)c(Br)c3)no2)n1 was read as FLuc inh inactive, NPR1 antag -15%, HEK293 tox inconclusive, 3T3 cytotox -23% and GPT2 inhibitor -24%.
Screening CNC(=O)[C@H]1C[C@H](Oc2cccnc2)CN1C(=O)Nc1cccc(F)c1 returned FLuc inh inactive, NPR1 antag 10%, HEK293 tox inactive, 3T3 cytotox -3% and GPT2 inhibitor inactive.
`CCOc1ccc(C(=O)N2CCC[C@H]2c2nc(-c3ccccc3Cl)no2)cc1` gave FLuc inh inconclusive, NPR1 antag -13%, HEK293 tox inconclusive, 3T3 cytotox 20µM* and GPT2 inhibitor -3%.
